This note sets out measurements from PubChem BioAssay AID720604 (Broad Institute, 2013).

Potency and affinity values are given separately. Inconclusive results are not listed. A call without a number means that no potency is given here. The source made the active and inactive calls.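 Rule for the calls: active = compound lowering viability with a fitted half-effect dose within twice the top dose in every timed run; inconclusive = timed runs disagree on the call; inactive = inactive in every run, including a rising signal.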

The experiment in a line: cytotoxicity in primary human umbilical endothelium – cell-based, CellTiter-Glo ATP luminescence, 8/24/48 h, dry powder, cytotoxicity control for HRAS target identification, dose response (AID 720604). A general note: ATP-based viability assays read luminescence as a measure of living cells.

`Cc1onc(C(=O)N2CCN(C(c3ccc(Cl)cc3)c3ccc(Cl)cc3)CC2)c1[N+](=O)[O-]`: the outcome was inactive.
Turning to `Cc1onc(C(=O)N2CCN(C(c3ccncc3)c3ccncc3)CC2)c1[N+](=O)[O-]`, the call was inactive.
